Only some compounds are listed: those with a hit (about 4.2% of all), similar ones and a draw of the others.
ClpP mod: qHTS Assay for Activators of ClpP; ATP-dependent Clp protease proteolytic subunit (Bacillus subtilis (strain 168)), P80244; purified B. subtilis ClpP, FRET peptide cleavage, 20 min; Potency, µM (series often up to 57.5 µM), inactives show at the top dose activity change, negative = active; 1.9% of 340,000 active; active means well fitted falling curve with a large enough effect; inconclusive means small, poorly fitted or top-dose-only effect; inactive means no such curve, though single readings can be large or run the other way; further: potency means the concentration at half of the fitted maximal effect; the source files actives as falling curves though it sought activators and does not explain the sign; nearly all actives have a fitted effect of over 65% in size
Target sequence (P80244 whole entry, looked up): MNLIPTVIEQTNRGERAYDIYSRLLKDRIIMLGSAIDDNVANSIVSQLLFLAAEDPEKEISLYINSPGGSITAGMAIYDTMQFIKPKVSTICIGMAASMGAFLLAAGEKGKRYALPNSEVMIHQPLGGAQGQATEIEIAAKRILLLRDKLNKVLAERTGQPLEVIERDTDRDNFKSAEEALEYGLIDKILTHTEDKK
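Purified B. subtilis ClpP, 10 microg/mL final in Tris/HCl pH8 with KCl, BSA, glycerol and Tween-20, cleaved an Abz/nitrotyrosine-quenched decapeptide. Fluorescence (ex 320, em 430) was read at 0 and 20 min at room temperature. Delta was normalized to 5.8 microM ADEP and DMSO/no-enzyme controls.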
TCR act: activators of T cell receptors; primary human leukocytes, anti-CD3, IL-2 HTRF, 48 h; Potency, µM (top dose mostly 9.22 µM), without a hit: at the top dose activation of IL-2 secretion, actives largely listed as activators; 330,000 tested, under 10 active; AID 504894; further: % of control where 0% means no effect
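Readout: HTRF IL-2, Eu-cryptate/d2 antibody pair, 320nm excitation, 665nm emission. Stimulus: a-CD3 beads, no co-stimulation. Cells: primary human leukocytes. Exposure: 48 hr with compound.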
Sfp PPTase inh: blocks B. subtilis Sfp PPTase activity. Q9F4F7. Biochemical Sfp PPTase activity, qHTS. Potency, µM, without a hit: largest response in the series, negative = inhibition, usual class: inhibitors. 3.5% of 310,000 active. AID 1490;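 further: the enzyme is Sfp with the accession as filed and its product quenches rhodamine fluorescence; potency means the concentration at half of the fitted maximal effect; 0% = enzyme reaction without inhibitor and -100% = no enzyme wells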
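Compounds were incubated with enzyme (final 15 nM) for 15 min at room temperature before substrate addition started the reaction. Fluorescence at 525 nm excitation, 598 nm emission was recorded immediately and after 30 minutes.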
uPA generation: cell surface uPA generation inhibition; cell surface uPA generation assay, qHTS; AID 540303; 0.31% of 330,000 active; Potency, µM (titrated, usually from 38.3 µM), inactives show at the top dose activity change, negative = inhibition, most hits filed as inhibitors; active means well fitted inhibition curve with a large enough effect; inconclusive means small, poorly fitted or top-dose-only effect; inactive means no such curve, though single readings can be large or run the other way; tested in mouse RAW 264.7 cells; further: potency means the concentration at half of the fitted maximal effect; on the % scale 0 is the no-effect control and ±100 the full control effect; nearly all actives have a fitted effect of over 55% in size
* = called active by the depositor; ? = inconclusive; / = no result given; [ ] = dose if it differs, or a comment. Unless noted, the call rests on the fitted dose curve; in most records, active means well fitted curve in the direction sought with a large enough effect; inconclusive means small, poorly fitted or top-dose-only effect, or another doubt; inactive means no such curve, though single readings can be large; an effect the other way counts as inactive or inconclusive.

SMILES	ClpP mod	TCR act	Sfp PPTase inh	uPA generation
Cc1ccc(C)c(NC(=S)NC(NC(=O)Cc2ccccc2)C(Cl)(Cl)Cl)c1 (stereo not given)	-2%	-1%	-8%	-3%
COc1cccc(CNC(=O)COC(=O)c2ccc(S(C)(=O)=O)c([N+](=O)[O-])c2)c1	2%	/	/	/
COCCCn1c(=S)[nH]c2sc3c(c2c1=O)CCCS3	/	2%	35µM*	-4%
CC(C)COc1ccc(C(=O)Nc2onc3c2CCCC3)cc1	-1%	/	/	/
CCn1c(N)c(C(N)=O)sc1=S	1%	-7%	14µM*	-1%
Cn1c(=O)c2[nH]c(-c3ccccc3)c(O)c2n(C)c1=O	-13%	0%[46.1 µM]	14µM*	-1%
CCCn1ccc2c(OCC(=O)Nc3ccc(OC)c(OC)c3)cccc2c1=O	-3%	/	/	/
O=C1ON=C(c2ccccc2)/C1=C/c1ccc(O)cc1	0%	3%	50µM*	?
CCCn1c(N)c(N(CCOC)C(=O)c2cccc(S(=O)(=O)N3CCCc4ccccc43)c2)c(=O)[nH]c1=O	32µM*	-1%	/	11%
CCCC[n+]1c2ccccc2cc2ccccc21	5%	1%	?	0%
Cc1c(Cl)cnn1CC(=O)NC1C(=O)N2C(C(=O)O)=C(CSc3nnnn3C)CSC12 (stereo not given)	/	5%	50µM*	3%
O=C(CC(Nc1ccc(F)cc1)C(=O)OCC(=O)c1cccs1)c1ccccc1 (stereo not given)	-1%	1%[46.1 µM]	35µM*	-2%
COC(=O)C1=C(C)NC2=C(C(=O)CC(C)(C)C2)C1c1cn(Cc2ccc(Br)cc2)nc1-c1ccccc1 (stereo not given)	32µM*	-7%	6%	3%
CCOC(=O)c1sc(=S)n(C)c1NC(=O)c1ccccc1	-1%	2%[46.1 µM]	14µM*	1%
CC(CCc1ccccc1)NC(=O)Cn1c(=O)nc(-c2ccccc2F)c2cc(Cl)ccc21 (stereo not given)	4%	/	/	/
O=C(NCc1ccco1)Nc1nnc([C@H]2C[C@H](O)[C@@H](CO)O2)s1	-4%	/	/	/
Cc1cccc(N/C(N)=N/c2nc(C)cc(C)n2)c1	32µM*	-2%	6%	-2%
CCCn1c(=O)c(C(=O)Nc2ccccc2C)c(O)c2ccccc21	0%	/	35µM*	-3%
CCOC(=O)c1c(-c2ccc(C)s2)csc1NC(=O)c1cccs1	-9%	5%	4%	-4%
O=C(NC1CC(=O)N(c2ccc(Cl)cc2)C1)C1CC1 (stereo not given)	/	-1%	/	2%
Cc1cccc(C(=O)NNS(=O)(=O)c2ccc(F)cc2)c1	/	-4%	-3%	4%
CCCCN(CCCC)c1cc(C)nc(-c2ccccc2O)n1	32µM*	-18%	?	-7%
O/N=C(/C[n+]1ccsc1)c1ccc(I)cc1	-1%	/	/	/
CCN(CC)S(=O)(=O)c1ccc(N2CCCCC2)c(NC(=O)c2ccncc2)c1	0%	6%	7%	-1%
COc1ccc(-c2noc(CCCC(=O)NCc3ccco3)n2)cc1OC	28µM*	-5%	-1%	0%
SMILES	ClpP mod	TCR act	Sfp PPTase inh	uPA generation
CCOc1ccc(NC(=O)CSc2nnc3c(n2)[nH]c2ccc(S(=O)(=O)N(C)C)cc23)cc1	-2%	/	/	/
CCn1nc(NC(=O)c2ccccn2)c2cc3cccc(C)c3nc21	32µM*	-1%	-6%	3%
Nc1c(C(=O)NCc2ccco2)sc2nc(N3CCOCC3)c3c(c12)CCCC3	?	4%	13µM*	-4%
CCc1cccc(C)c1NC(=O)Cn1ccn(-c2cccc(OC)c2)c(=O)c1=O	1%	/	/	/
CCOC(=O)N1CCC2(CC1)OC(=O)C(C)=C2C(=O)NCc1cccc(F)c1	1%	/	/	/
COc1cc(C(=S)N2CCOCC2)cc(OC)c1OC(=O)c1ccc(F)cc1	/	7%	28µM*	-1%
COC(=O)c1c(NC(=O)c2ccco2)sc2c1CCC2	174%	-3%	-4%	-2%
O=C1c2cccc3cccc(c23)C(=O)N1CC1CCN(CC(O)COc2ccc3ccccc3c2)CC1 (stereo not given)	-10%	3%	8%	?
CCCOc1ccc(C(=O)Nc2cc3c(cc2N2CCCCC2)n(C)c(=O)n3C)cc1	-2%	/	/	/
CNS(=O)(=O)c1ccc2nc(NC(=O)c3ccc(N4C(=O)CCC4=O)cc3)sc2c1	6%	-7%	14µM*	0%
COCCn1c(N)c(S(=O)(=O)c2cccs2)c2nc3ccccc3nc21	32%	-2%	-12%	7%
Brc1ccc(C2=Nn3c(Cn4nnc5ccccc54)nnc3SC2)cc1	-1%	1%	28µM*	-8%
O=C(O)c1cc(-c2cccs2)nn1-c1cccc(Cl)c1	-3%	-9%	89µM*	0%
CCOc1cc(/C=C2\C(=O)ON=C2c2ccccc2)cc(Br)c1O	/	-11%	79µM*	-2%
COC(=O)c1ccc(/C=N/OCC(=O)NCc2ccc(F)cc2)cc1	0%	11%	19%	1%
Cc1nc(-n2nc(C)c(CCC(C)C)c2C)sc1C(=O)Nc1ccc(Br)cc1	-6%	/	/	/
CC(O)CNCCOc1ccccc1-c1ccccc1 (stereo not given)	1%	-5%	71µM*	13%
Cc1cc(OCC(=O)NNC(=O)c2ccncc2)ccc1C(C)C	4µM*	1%	/	-12%
CCOC(=O)C1=C(C)Nc2ccc(C)cc2S1	-1%	2%	50µM*	-3%
S=c1[nH]nc(-c2cc(-c3ccco3)[nH]n2)n1-c1ccccc1Cl	-2%	-2%	28µM*	-1%
CSc1ccc(/C=N/NC(=O)CNc2cccc3ccccc23)cc1	/	-2%[46.1 µM]	13%	1%
CCc1nc(SCC(=O)c2cc(C)ccc2C)n[nH]1	-3%	-1%	56µM*	/
O=C1[C@H](Cc2ccccc2)NC/C=C\C[C@@H](c2ccc(Cl)cc2)N1Cc1ccccc1	2%	/	/	/
CCOC(=O)c1c(C)[nH]c(C)c1S(=O)(=O)N1CCCC(C(=O)Nc2ccc(C)c(N(C)C)c2)C1 (stereo not given)	-3%	/	/	/
Cc1ccc(N(Cc2cc3ccc(C)cc3[nH]c2=O)C(=O)c2ccco2)c(C)c1	?	0%	50µM*	5%
SMILES	ClpP mod	TCR act	Sfp PPTase inh	uPA generation
N[C@@H](CCC(=O)N[C@@H](CSN=O)C(=O)NCC(=O)O)C(=O)O	0%	1%	/	12%
COCCNC(=O)CCCn1c(SCC(=O)Nc2ccc(F)cc2)nc2c(sc3ccccc32)c1=O	-21%	/	/	/
CCS(=O)(=O)c1c(Nc2ccc(F)c(Cl)c2)sc(C(=O)c2ccccc2)c1N	-8%	/	/	/
O=C(CSc1cccc2cccnc12)N/N=C/c1ccc(F)cc1	-9%	3%	1%	1%
CCCOc1ccc(F)cc1-c1cc(C(=O)Nc2ccccc2)[nH]n1	-3%	/	/	/
COc1ccc(-c2cc(C(F)(F)F)nc(SCC(=O)NCc3cnn(C)c3C)n2)cc1OC	28µM*	0%[46.1 µM]	7%	-7%
O=C1C2CCCN2C(=O)N1CCCCN1CCN(c2cccc(Cl)c2)CC1 (stereo not given)	1%	-2%[46.1 µM]	11%	2.8µM*
O=[N+]([O-])c1ccc(O)c(C=Nc2ccc3oc(Cc4ccc(Cl)cc4)nc3c2)c1	/	/	28µM*	/
COc1ccc(C2c3sc(=O)[nH]c3SC3C(=O)N(c4ccccc4)C(=O)C32)cc1 (stereo not given)	-1%	-1%	-10%	4%
